{
  "source": "PubChem BioAssay (Tox21)",
  "note": "Inconclusive results are not listed. A number with no mark means an inactive call. Active and inactive are the calls of the source. The call rests on the fitted dose curve; in most records, active means well fitted activation curve with a large enough effect in the repeat runs; inconclusive means weak or mixed curves; inactive means no such curve, though single readings can be large or run the other way. On the % scale 0 is the no-effect control and ±100 the full control effect.",
  "data": [
    {"test": "qHTS assay for small molecules that induce genotoxicity in human embryonic kidney cells expressing luciferase-tagged ATAD5 (AID 651632); further: nearly all actives have a fitted effect of over 15% in size", "conditions": "HEK293T ATAD5-luciferase induction, 16 h; series mostly up to 83.3 µM; activation: at the top concentration", "source_text": "U.S. Tox21 Program National Center for Advancing Translational Sciences [NCATS] NIH Chemical Genomics Center [NCGC] U.S. Environmental Protection Agency [EPA] National Institutes of Environmental Health Sciences [NIEHS] National Toxicology Program [NTP] U.S. Food and Drug Administration [FDA] Tox21 Assay Overview: As cancer cells divide rapidly and during every cell division they need to duplicate their genome by DNA replication. The failure to do so results in the cancer cell death. Based on this concept, many chemotherapeutic agents were developed but have limitations such as low efficacy and severe side effects etc. A new cell based assay was developed to find the compounds that effectively block DNA replication either by directly damaging DNA or by inhibiting other cellular mechanisms. Enhanced Level of Genome Instability Gene 1 (ELG1; human ATAD5) protein levels increase in response to various types of DNA damage. Using a luciferase reporter-gene tagged with ATAD5, a cell-based assay [developed by Kyungjae Myung, NHGRI, NIH] was used to measure the induction of ATAD5 in human embryonic kidney cells (HEK293T). So, increase in luciferase activity can be used to identify the compounds that cause genetic stress.\nTox21 Assay Protocol Summary: For genotoxicity screening, 2,000 cells in 5 uL/well were dispensed into white, solid-bottom 1536-well plates using a Multidrop Combi (Thermo Scientific) dispenser. Following transfer of 23 nL compound or DMSO vehicle by a pin tool, the plates were incubated 16 hr at 37C and 5% CO2. 5 ul Amplite (AAT Bioquest, Inc.) was then added to each plate and following 30 min incubation at room temperature, luciferase activity was quantified on a ViewLux CCD-based plate reader.", "values": [
      {"smiles": "Cc1ncc([N+](=O)[O-])n1CC(C)O", "note": "(stereo not given)", "activation": "-2.73%"},
      {"smiles": "CC1CCc2c(N3CCC(O)CC3)c(F)cc3c(=O)c(C(=O)O)cn1c23", "note": "(stereo not given)", "activation": "1.19%"},
      {"smiles": "CC(C)OC(=O)CCC(=O)OC(C)C", "activation": "-3.04%"},
      {"smiles": "CC1(C)Cc2cccc(N)c2O1", "activation": "1.56%"},
      {"smiles": "C=CC/C=C/C", "activation": "2.72% [at 95.3 µM]"},
      {"smiles": "OCC1(CO)COCOC1", "activation": "-1.98%"},
      {"smiles": "CCC(=O)CC", "activation": "0.747%"},
      {"smiles": "Cn1c(=O)c2c(ncn2CCO)n(C)c1=O", "activation": "-2.81%"},
      {"smiles": "CC(=O)CC(=O)OC(C)(C)C", "activation": "0.483%"},
      {"smiles": "C/C=C(\\C)C(C)=O", "activation": "2.66%"},
      {"smiles": "CCCCOCCOC(=O)COc1ccc(Cl)cc1Cl", "activation": "2.2%"},
      {"smiles": "Cc1c(NC(=O)c2cccnc2)c(=O)n(-c2ccccc2)n1C", "activation": "-1.59% [at 39.1 µM]"},
      {"smiles": "CCOCCOCC", "activation": "-4.66% [at 95.3 µM]"},
      {"smiles": "N[C@@H](Cc1ccc(O)cc1)C(=O)O", "activation": "0.897%"},
      {"smiles": "CCC(C)C(C)=O", "note": "(stereo not given)", "activation": "-0.465%"},
      {"smiles": "C=Cc1ccc(C(C)(C)C)cc1", "activation": "0.602%"},
      {"smiles": "Nc1nc(-c2ccccc2)c(Br)c(=O)[nH]1", "activation": "-7.32%"},
      {"smiles": "C=CC(=O)CCCCC", "activation": "0.94% [at 95.3 µM]"},
      {"smiles": "CCC[C@@H]1C[C@@H](C(=O)N[C@@H]([C@H]2O[C@H](SC)[C@H](O)[C@@H](O)[C@H]2O)[C@@H](C)O)N(C)C1", "activation": "-0.145%"},
      {"smiles": "N[C@@H](CSCCCO)C(=O)O", "activation": "4.41%"},
      {"smiles": "COc1nc(N)nc2nc[nH]c12", "activation": "4.39%"},
      {"smiles": "CCCCCC(C)O", "note": "(stereo not given)", "activation": "-1.25%"},
      {"smiles": "CC(O)CC(C)O", "note": "(stereo not given)", "activation": "0.302%"},
      {"smiles": "COC(=O)CCCCC(=O)O", "activation": "2.96%"},
      {"smiles": "O=C(Cn1ccnc1[N+](=O)[O-])NCc1ccccc1", "activation": "1.58%"},
      {"smiles": "CC(=O)c1cc(C)oc1C", "activation": "-1.49% [at 95.3 µM]"},
      {"smiles": "Cc1cc(-c2ccccc2)nnc1NCCN1CCOCC1", "activation": "3.68%"},
      {"smiles": "CCC(=O)c1c(O)cc(O)cc1O", "activation": "-7.38%"},
      {"smiles": "c1ccc2c(CC3=NCCN3)cccc2c1", "outcome": "inactive"},
      {"smiles": "COP(=O)(O)OP(=O)(O)OC", "activation": "1.7%"},
      {"smiles": "CC(C)C1OCCN1CCOC(=O)NCCCCCCNC(=O)OCCN1CCOC1C(C)C", "note": "(stereo not given)", "activation": "-0.83%"},
      {"smiles": "O=C(Cl)c1ccccc1[N+](=O)[O-]", "activation": "-3.72% [at 95.3 µM]"},
      {"smiles": "C#CCN[C@@H]1CCc2ccccc21", "activation": "1.41%"},
      {"smiles": "O=NN(CCCl)C(=O)NC1CCCCC1", "activation": "-0.499%"},
      {"smiles": "CC(C)c1ccc(C=O)cc1", "activation": "1.7%"},
      {"smiles": "O=C1CCCCO1", "activation": "0.426%"},
      {"smiles": "O=C(O)CSCC(=O)NC1CCSC1=O", "note": "(stereo not given)", "activation": "2.92%"},
      {"smiles": "C=C(C)c1cccc(C(C)(C)N=C=O)c1", "activation": "-3.38%"},
      {"smiles": "C=CCN1C[C@H](C(=O)N(CCCN(C)C)C(=O)NCC)C[C@@H]2c3cccc4[nH]cc(c34)C[C@H]21", "activation": "3.51%"},
      {"smiles": "OCCN1CCOCC1", "activation": "-0.823%"}
    ]}
  ]
}
